Shown are actives, neighbours in structure and some others; about 7.3% of the full set was active somewhere.
ELG1 genotoxic: genotoxicity induction in ELG1-luciferase HEK293T cells; HEK293T ELG1-luciferase reporter, luminescence, 16 h; Potency, µM (highest dose often 46 µM), most hits filed as activators; 1.3% of 330,000 active; AID 504466; also: nearly all actives have a fitted effect of over 60% in size
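ELG1-luciferase HEK293T cells, 2,000/well; compound pinned in; 16 hr, 37 °C, 5% CO2; ONE-Glo, 30 min RT; luminescence on CCD imager.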
Rab9 promoter act: Rab9 promoter activation | Huh7 Rab9 promoter-luciferase reporter, luminescence, 24 h | Potency, µM (highest dose often 9.22 µM), hits mostly activators | 2.8% of 320,000 active | AID 485297; also: nearly all actives have a fitted effect of over 60% in size
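Quantitative HTS format; Huh7 Rab9-luciferase reporter cells (1500/well) receive compound 2 h post-plating, incubate 24 h at 37 °C, then get luciferase reagent for 10 min before luminescence reading.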
KinaseGlo FLuc: blocks Kinase-Glo luciferase, a counter-screen artifact. Potency, µM (top dose mostly 38.3 µM), usual class: inhibitors. 0.28% of 200,000 active. Q27757. Kinase-Glo luciferase, ATP luminescence, 8 min; also: nearly all actives have a fitted effect of over 60% in size
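Light output from Kinase-Glo luciferase with luciferin and 10 uM ATP in 50 mM imidazole pH 7.2, KCl, MgCl2, Tween 20, BSA; compound pin-delivered, 8-min ambient incubation, then luminescence read.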
SMN2 splice up: SMN2 splice variant enhancement. HEK293 SMN2-luciferase splicing reporter, luminescence, 30-36 h. Potency, µM (doses to about 46.1 µM), most hits filed as activators. 2.8% of 210,000 active; also: nearly all actives have a fitted effect of over 55% in size
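HEK293 cells carry an SMN2 […]–luciferase reporter in which exon 7 inclusion puts luciferase in frame. Cells were plated 10-12 h before compound addition, then incubated 30-36 h at 37C. ONE-Glo luminescence was read; sodium butyrate at 4.5 mM final served as control.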
NPC1 prom act: NPC1 promoter activation; Huh7 NPC1 promoter luciferase reporter, 24 h; Potency, µM (highest dose often 9.22 µM), actives largely listed as activators; 2.4% of 320,000 active; also: nearly all actives have a fitted effect of over 60% in size
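In 1536-well qHTS, Huh7 cells harboring an NPC1 promoter–luciferase construct received compound for 24 h; activation was quantified by luminescence following luciferase reagent addition.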
FLuc counter: firefly luciferase modulation, counter-screen for miR-21 project. P08659. purified FLuc, Km substrates, luminescence inhibition. Potency, µM (top dose mostly 57.5 µM), usual class: inhibitors. 6.9% of 360,000 active. AID 588342; also: nearly all actives have a fitted effect of over 55% in size
Target sequence (P08659 whole entry, looked up): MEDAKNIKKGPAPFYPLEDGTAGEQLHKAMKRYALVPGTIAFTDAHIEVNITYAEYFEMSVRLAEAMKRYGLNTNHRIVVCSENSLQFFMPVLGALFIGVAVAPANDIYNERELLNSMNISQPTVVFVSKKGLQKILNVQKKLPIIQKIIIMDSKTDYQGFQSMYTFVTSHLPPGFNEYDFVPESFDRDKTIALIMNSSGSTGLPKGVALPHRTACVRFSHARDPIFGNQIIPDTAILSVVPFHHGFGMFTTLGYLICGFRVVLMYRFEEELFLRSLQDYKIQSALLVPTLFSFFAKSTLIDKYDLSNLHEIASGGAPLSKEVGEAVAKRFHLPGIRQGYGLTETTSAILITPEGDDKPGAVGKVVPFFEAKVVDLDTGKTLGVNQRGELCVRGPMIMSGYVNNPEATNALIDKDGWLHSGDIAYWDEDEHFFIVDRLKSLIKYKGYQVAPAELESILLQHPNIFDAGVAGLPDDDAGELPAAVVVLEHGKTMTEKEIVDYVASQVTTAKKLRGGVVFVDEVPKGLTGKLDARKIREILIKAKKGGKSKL
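Purified P. pyralis luciferase (10nM final) with 10uM D-luciferin and 10uM ATP (Km levels) in 50mM Tris acetate pH 7.5, 10mM Mg acetate, 0.01% Tween-20, 0.05% BSA; qHTS 6-point titration, ~60 µM downward; luminescence read.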
Large screens that a line does not name were inactive. Calls follow the shape of the dose curve; as a rule, active = well fitted curve in the direction sought with a large enough effect; inconclusive = small, poorly fitted or top-dose-only effect, or another doubt; inactive = no such curve, though single readings can be large; an effect the other way counts as inactive or inconclusive.

COc1ccc(NC(=O)CN(C)C(=O)c2cc3c(s2)CCC(C)C3)cc1 (stereo not drawn)	FLuc counter 15µM (no result: KinaseGlo FLuc, SMN2 splice up)
COc1ccc(NC(=O)c2cc(S(=O)(=O)N3CCCCCC3)cn2C)cc1Cl	none (no result: ELG1 genotoxic, Rab9 promoter act, KinaseGlo FLuc, SMN2 splice up, NPC1 prom act)
Cc1cc2cc3c(cc2nc1SCc1ccc(C(=O)O)cc1)OCCO3	FLuc counter 19µM
Cn1cccc1-c1cc(C(=O)N/N=C/c2ccccc2Cl)[nH]n1	ELG1 genotoxic inconclusive, Rab9 promoter act inconclusive, NPC1 prom act inconclusive, FLuc counter 19µM (no result: KinaseGlo FLuc, SMN2 splice up)
Cc1nc2ccccn2c1C(=O)N/N=C/c1ccc(CNC(=O)C(=O)Nc2ccccc2)o1	SMN2 splice up inconclusive, FLuc counter 19µM
CCN1CCN(c2cc3c(nn2)Oc2ccccc2N3C)CC1	ELG1 genotoxic inconclusive, Rab9 promoter act inconclusive, SMN2 splice up 16µM, FLuc counter 17µM
Cn1ncc([N+](=O)[O-])c1C(=O)Nc1ccc2c(c1)OCCO2	FLuc counter inconclusive
COc1cc2ccccc2cc1C(=O)Nc1cc(C)ccn1	ELG1 genotoxic inconclusive, Rab9 promoter act 3.2µM, NPC1 prom act inconclusive, FLuc counter 12µM (no result: KinaseGlo FLuc, SMN2 splice up)
O=C(NC1CCCC1)c1cc2c(ccc3ccccc32)o1	ELG1 genotoxic 4.6µM, Rab9 promoter act 1µM, SMN2 splice up 13µM, NPC1 prom act 1.4µM, FLuc counter 6µM
O=C1NC(c2ccccc2Br)=N/C1=C\c1ccco1	ELG1 genotoxic inconclusive, Rab9 promoter act inconclusive, FLuc counter 0.38µM (no result: KinaseGlo FLuc, SMN2 splice up)
Cc1ccc(C)c(-c2csc(-c3cccnc3)n2)c1	FLuc counter inconclusive (no result: KinaseGlo FLuc, SMN2 splice up)
Clc1cc(Cl)c(OCc2nc(-c3ccccn3)no2)cc1Cl	ELG1 genotoxic inconclusive, Rab9 promoter act 0.71µM, SMN2 splice up 11µM, NPC1 prom act 1.1µM, FLuc counter 1.3µM
Cc1ccc(-c2noc(C3CCCN(C(=O)c4cccc([N+](=O)[O-])c4)C3)n2)o1 (stereo not drawn)	Rab9 promoter act inconclusive, NPC1 prom act inconclusive (no result: KinaseGlo FLuc, SMN2 splice up)
Cc1sc2ncnc(N/N=C/c3cccc(O)c3)c2c1C	ELG1 genotoxic inconclusive, SMN2 splice up inconclusive, FLuc counter 11µM
COc1ccc(Nc2nc(-c3ccc4c(c3)NC(=O)CO4)cs2)cc1	FLuc counter inconclusive
COc1cccc(/C=C2\Oc3cc(OCC(=O)N4CCCC4)ccc3C2=O)c1OC	FLuc counter 9.53µM (no result: KinaseGlo FLuc, SMN2 splice up)
CCCCc1c(O)nc(SC2CC(=O)N(c3ccc(C(=O)OCC)cc3)C2=O)[nH]c1=O (stereo not drawn)	FLuc counter 21.3µM (no result: KinaseGlo FLuc, SMN2 splice up)
Cc1ccc(/C=C2\SC(N3CCCC3)=NC2=O)cc1	FLuc counter inconclusive
CCN1C(=O)c2cccc3c(S(=O)(=O)Nc4ccccn4)ccc1c23	ELG1 genotoxic 21µM, SMN2 splice up inconclusive
O=C(CNc1ccc2c(c1)OCO2)N/N=C\c1ccccc1Cl	FLuc counter inconclusive
CC(=O)Nc1nc(-c2cccs2)cs1	NPC1 prom act inconclusive, FLuc counter inconclusive
Nc1nc(-c2cc(-c3ccccc3)no2)cs1	ELG1 genotoxic 2.1µM, Rab9 promoter act 1µM, NPC1 prom act 1µM, FLuc counter 3µM (no result: KinaseGlo FLuc, SMN2 splice up)
CCOc1ccc(S(=O)(=O)NCC(c2ccc(N(C)C)cc2)N2CCCC2)cc1 (stereo not drawn)	none (no result: ELG1 genotoxic, Rab9 promoter act, KinaseGlo FLuc, SMN2 splice up, NPC1 prom act)
COc1ccc(OC)c(C(=O)COC(=O)c2c(OC)cccc2OC)c1	none
CCCc1nn(C)c(C(=O)Nc2cccc(C)c2)c1Cl	ELG1 genotoxic inconclusive, Rab9 promoter act inconclusive, NPC1 prom act inconclusive, FLuc counter 16.9µM
Cc1ccc(C(=O)COC(=O)C(C)N2C(=O)C3C4C=CC(C4)C3C2=O)cc1 (stereo not drawn)	FLuc counter inconclusive
Cc1ccc(C(=O)Nc2sc(C)c(-c3ccccc3)c2C(N)=O)cc1[N+](=O)[O-]	ELG1 genotoxic 2.9µM, FLuc counter 3.4µM
COc1ccc(C(=O)N2CC3(CC(c4cccc(NC(=O)COc5ccc(Cl)cc5)c4)=NO3)C[C@@H]2C(N)=O)cc1 (stereo partly drawn)	FLuc counter 10.7µM (no result: KinaseGlo FLuc, SMN2 splice up)
COc1cccc(/C=N/Nc2snc(SC)c2C#N)c1O	FLuc counter 4.8µM
O=C(Nc1cccc(Cl)c1)Nc1ccc2nccnc2c1	Rab9 promoter act 2.2µM, NPC1 prom act 2.8µM, FLuc counter 19µM (no result: KinaseGlo FLuc, SMN2 splice up)
Cn1c(C(=O)NCc2ccc(F)cc2)cc2cc(S(=O)(=O)N3CCCCC3)ccc21	none (no result: ELG1 genotoxic, Rab9 promoter act, KinaseGlo FLuc, SMN2 splice up, NPC1 prom act)
Cc1nc(C)c(CCNC(=O)c2cccc(Cl)c2)s1	none
Cc1cccc(NC(=O)c2c(N)sc3c2CCC(C)C3)c1 (stereo not drawn)	FLuc counter inconclusive (no result: ELG1 genotoxic, Rab9 promoter act, KinaseGlo FLuc, NPC1 prom act)
Cc1c(NC(=O)c2ccc3nsnc3c2)cccc1[N+](=O)[O-]	none (no result: KinaseGlo FLuc, SMN2 splice up)
O=C(Nc1ccc(F)cc1Cl)c1ccc2c(=O)n3c(nc2c1)CCC3	Rab9 promoter act 3.5µM, NPC1 prom act 3.2µM (no result: KinaseGlo FLuc, SMN2 splice up)
O=C(NCC(c1ccco1)S(=O)(=O)c1cccs1)c1ccccc1 (stereo not drawn)	none (no result: ELG1 genotoxic, Rab9 promoter act, KinaseGlo FLuc, SMN2 splice up, NPC1 prom act)
CC(=O)c1ccc(NC(=O)CN2C(=O)/C(=C/C=C/c3ccccc3)SC2=S)cc1	FLuc counter inconclusive
CCOc1ccc(CCNC(=O)c2ccc3nc(N4CCC(C)CC4)sc3c2)cc1OCC	none (no result: ELG1 genotoxic, Rab9 promoter act, KinaseGlo FLuc, NPC1 prom act)
Cc1c(Cl)c(S(N)(=O)=O)cc2c1=NC=NS=2(=O)O	none (no result: ELG1 genotoxic, Rab9 promoter act, NPC1 prom act, FLuc counter)
O=C(N/N=C/c1cccc([N+](=O)[O-])c1)c1ccc2c(c1)OCCO2	ELG1 genotoxic inconclusive, Rab9 promoter act 2.24µM, SMN2 splice up 22.4µM, NPC1 prom act 3.55µM, FLuc counter 1.35µM
Cc1ccc([C@@H](O)c2cnc(C)n2Cc2ccccc2)cc1	none (no result: ELG1 genotoxic, Rab9 promoter act, NPC1 prom act, FLuc counter)
Cc1ccc2c(c1)C=CC(C#N)N2C(=O)c1ccccc1 (stereo not drawn)	SMN2 splice up 6.3µM
CCOc1ccc(CNC(=O)C2Cc3ccccc3N2C(=O)CC)cc1 (stereo not drawn)	none (no result: ELG1 genotoxic, Rab9 promoter act, KinaseGlo FLuc, SMN2 splice up, NPC1 prom act)

Compound activity deposited in PubChem by National Center for Advancing Translational Sciences (NCATS).
